Hit rate of the full screen: of about 390,000 compounds, about 4,000 (1%) were called active. About 4% were inconclusive and are not listed. The call rests on the fitted dose curve; in most records, active means well fitted inhibition curve with a large enough effect; inconclusive means small, poorly fitted or top-dose-only effect; inactive means no such curve, though single readings can be large or run the other way. Many of the other results were omitted from the sample, so actives are more common in it than they were.
biological target: Thioredoxin reductase 1, cytoplasmic (Rattus norvegicus) (UniProt O89049); test: qHTS Assay for Inhibitors of Mammalian Selenoprotein Thioredoxin Reductase 1 (TrxR1): qHTS; settings: recombinant rTrxR1, NADPH fluorescence consumption, selenite substrate; series mostly up to 114 µM; activity change, negative = inhibition: at the top concentration; further: nearly all actives have a fitted effect of over 65% in size
How it was run: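 Rat TrxR1 (90 nM in the dispensed reagent) was pre-reduced with 400 uM NADPH for 5 min at room temperature, then incubated with compound for 15 min. After 400 uM selenite was added, NADPH fluorescence (Ex 340/Em 450 nm) was followed for 8 min.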
On the % scale 0 is the no-effect control and ±100 the full control effect; potency means the concentration at half of the fitted maximal effect.

Sequence of Thioredoxin reductase 1, cytoplasmic (Rattus norvegicus) (O89049 whole entry, looked up): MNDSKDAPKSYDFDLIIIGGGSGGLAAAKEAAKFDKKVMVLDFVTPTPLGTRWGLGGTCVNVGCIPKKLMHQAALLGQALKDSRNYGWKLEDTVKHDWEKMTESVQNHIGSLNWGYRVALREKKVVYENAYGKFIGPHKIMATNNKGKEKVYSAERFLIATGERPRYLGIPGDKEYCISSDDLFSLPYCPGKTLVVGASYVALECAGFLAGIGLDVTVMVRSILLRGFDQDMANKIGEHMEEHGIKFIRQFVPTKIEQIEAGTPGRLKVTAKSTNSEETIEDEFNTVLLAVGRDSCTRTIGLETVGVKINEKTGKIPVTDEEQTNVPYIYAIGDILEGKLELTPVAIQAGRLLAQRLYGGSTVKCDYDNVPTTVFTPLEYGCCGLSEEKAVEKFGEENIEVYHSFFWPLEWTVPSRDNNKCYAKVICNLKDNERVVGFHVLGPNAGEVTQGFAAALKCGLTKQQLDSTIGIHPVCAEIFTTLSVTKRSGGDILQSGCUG

| SMILES | activity change, negative = inhibition | Potency |
| --- | --- | --- |
| Cc1csc[n+]1CCC1CCCCC1 | 35.2% (inactive) | – |
| Cc1ccc(C2c3[nH]c4ccccc4c3CCN2C(=O)c2cccc(C)c2)cc1 (stereo unspecified) | 24% [at 57.1 µM] (inactive) | – |
| COC(=O)C(CC(=O)Nc1cc(C)ccc1C)Nc1ccccc1OC (stereo unspecified) | 17.6% (inactive) | – |
| Cc1cccc([C@H]2[C@@H]3C=CC[C@@H](C)[C@@H]3C(=O)N2Cc2ccccc2)c1 | 1.61% (inactive) | – |
| O=C1C2C(c3ccccc3)CC=CC2C(c2ccoc2)N1Cc1ccccc1 (stereo unspecified) | -7.81% (inactive) | – |
| CCOc1ccc(N(Cc2ccccc2)C(=O)c2nc(SCC)ncc2Cl)cc1 | 20.4% (inactive) | – |
| Cc1ccc(C)c(NC(CC(=O)c2ccccc2)C(=O)OCC(=O)c2cccs2)c1 (stereo unspecified) | – | 44.7 µM (active) |
| Cc1cccc(CSc2nc3ccncc3n2CC(=O)N(C)C2CCCCC2)c1 | -2.23% (inactive) | – |
| Cc1ccc(S(=O)(=O)N(C)C)cc1NC(=O)C1Cc2ccccc2CN1C(=O)c1ccco1 (stereo unspecified) | – | 39.8 µM (active) |
| Nc1ccccc1N | 14.3% (inactive) | – |
| Cc1ccc(-c2cc(C(F)(F)F)c(C#N)c(SCC(=O)Nc3ccccc3)n2)cc1 | 12.9% (inactive) | – |
| COc1ccc(C=C(C#N)C#N)c(CSc2ccccn2)c1 | – | 11.2 µM (active) |
| COc1ccc(C)cc1NC(=O)COCc1cc(-c2cccs2)on1 | 15% (inactive) | – |
| CCOc1ccc(C(CC(=O)O)NC(=O)COc2ccccc2)cc1 (stereo unspecified) | 1.01% [at 57.1 µM] (inactive) | – |
| COc1ccc(-c2ccc(OC)c(C3C4C=CCC(C)C4C(=O)N3Cc3ccccc3)c2)cc1C (stereo unspecified) | -6.11% (inactive) | – |
| COc1cc(OC)c2c(C)cc(=O)oc2c1C(CCN1CCCCC1)c1ccc(N(C)C)cc1 (stereo unspecified) | -4.41% (inactive) | – |
| Cc1ccc2nc(N3CCN(c4cccc(Cl)c4)CC3)c3nnnn3c2c1 | 7.14% (inactive) | – |
| Cc1cc(-c2ccc(C)c(S(=O)(=O)N3c4ccccc4CC3C)c2)on1 (stereo unspecified) | 2.98% [at 57.1 µM] (inactive) | – |
| CCNC(=O)Cn1nc(C)n2c(cc3c(OC)cccc32)c1=O | 19.1% (inactive) | – |
| Cc1nc2ccccn2c(=O)c1NC(=O)c1c(F)cccc1F | 16.1% [at 57.1 µM] (inactive) | – |
| CN(C)S(=O)(=O)c1ccc(C(=O)N(Cc2cccnc2)c2nc3c(F)cc(F)cc3s2)cc1 | 1.57% [at 57.1 µM] (inactive) | – |
| O=C(O)CCS(=O)(=O)c1ccc(-c2ccccc2)cc1 | -6.99% (inactive) | – |
| COc1cccc(-c2nc(S(=O)(=O)c3ccc(C)cc3)c(NCc3ccccc3)o2)c1 | 8.09% (inactive) | – |
| Cc1ccc(/C=C/C(=O)Nc2ccc([N+](=O)[O-])c(NC(=O)/C=C/c3ccc(C)o3)c2)o1 | – | 25.1 µM (active) |
| COC(=O)c1sc(NC(=O)COC(=O)C2CCC2)c(C(=O)OC)c1C | 1.57% (inactive) | – |
| CCOc1ccc(C(C)=O)cc1COC(=O)c1cnc(Cl)c(Cl)c1 | 24.3% [at 57.1 µM] (inactive) | – |
